Source: PubChem BioAssay
This is a sample that favours compounds with a hit; in the whole collection about 7.5% have one here.
Luc counter: counter-screen: inhibitors of Kinase-Glo firefly luciferase. Q27757. Kinase-Glo luciferase, ATP luminescence, 8 min. Potency, µM (titrated, usually from 38.3 µM), hits mostly inhibitors. 0.28% of 200,000 active; further: nearly all actives have a fitted effect of over 60% in size
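Inhibition of Kinase-Glo luciferase light generation was assessed at 10 uM ATP in pH 7.2 imidazole buffer, with luminescence measured after eight minutes at ambient temperature.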
FLuc modulator: firefly luciferase modulation, counter-screen for miR-21 project; P08659; purified FLuc, Km substrates, luminescence inhibition; Potency, µM (titrated, usually from 57.5 µM), hits mostly inhibitors; 6.9% of 360,000 active; further: nearly all actives have a fitted effect of over 55% in size
Target sequence (P08659 whole entry, looked up): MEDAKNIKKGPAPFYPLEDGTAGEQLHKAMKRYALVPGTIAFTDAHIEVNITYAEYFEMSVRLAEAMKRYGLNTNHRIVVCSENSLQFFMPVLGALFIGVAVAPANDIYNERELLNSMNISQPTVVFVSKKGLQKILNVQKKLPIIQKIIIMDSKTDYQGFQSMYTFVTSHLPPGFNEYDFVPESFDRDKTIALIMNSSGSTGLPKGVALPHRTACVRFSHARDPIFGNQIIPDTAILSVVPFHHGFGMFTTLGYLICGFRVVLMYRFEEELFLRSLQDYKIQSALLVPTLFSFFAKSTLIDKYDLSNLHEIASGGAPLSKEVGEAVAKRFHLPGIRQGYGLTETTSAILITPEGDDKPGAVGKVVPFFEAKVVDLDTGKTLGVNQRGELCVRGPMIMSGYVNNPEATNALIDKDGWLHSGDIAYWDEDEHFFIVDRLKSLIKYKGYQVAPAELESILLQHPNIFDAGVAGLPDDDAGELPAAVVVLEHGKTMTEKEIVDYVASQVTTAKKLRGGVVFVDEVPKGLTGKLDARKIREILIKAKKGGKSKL
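Biochemical qHTS of compounds, final roughly 60 µM downward over six points, against 10 nM purified firefly luciferase using Km concentrations of substrates (10 uM D-luciferin, 10 uM ATP) in Tris acetate pH 7.5 buffer; luminescence output.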
Rab9 prom act: activates the Rab9 promoter; Huh7 Rab9 promoter-luciferase reporter, luminescence, 24 h; Potency, µM (doses to about 9.22 µM), most hits filed as activators; 2.8% of 320,000 active; further: nearly all actives have a fitted effect of over 60% in size
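Luminescence from Amplite-detected luciferase (10 minutes, ambient) reports Rab9 promoter activation. Before that, stable Rab9-luciferase Huh7 cells (1500/well, reduced-serum OP-MEM I plus 10% FBS) were exposed to compound for 24 hours at 37C.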
NPC1 promoter act: activates the NPC1 promoter. Huh7 NPC1 promoter luciferase reporter, 24 h. Potency, µM (doses to about 9.22 µM), actives largely listed as activators. 2.4% of 320,000 active; further: nearly all actives have a fitted effect of over 60% in size
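Compounds in DMSO were transferred onto Huh7 NPC1-luciferase reporter cells pre-incubated 2 h; after 24 h at 37 °C, Amplite reagent was dispensed and luminescence recorded 10 min later.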
SMN2 splice enh: SMN2 splice variant enhancement; AID 1458; Potency, µM (series often up to 46.1 µM), hits mostly activators; 2.8% of 210,000 active; HEK293 SMN2-luciferase splicing reporter, luminescence, 30-36 h; further: nearly all actives have a fitted effect of over 55% in size
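HEK293 cells carry an SMN2 […]–luciferase reporter in which exon 7 inclusion puts luciferase in frame. Cells were plated 10-12 h before compound addition, then incubated 30-36 h at 37C. ONE-Glo luminescence was read; sodium butyrate at 4.5 mM final served as control.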
ELG1 genotox: genotoxicity induction in ELG1-luciferase HEK293T cells | AID 504466 | HEK293T ELG1-luciferase reporter, luminescence, 16 h | Potency, µM (top dose mostly 46 µM), usual class: activators | 1.3% of 330,000 active; further: nearly all actives have a fitted effect of over 60% in size
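HEK293T cells expressing luciferase-tagged ELG1 were treated with compound or DMSO for 16 hr at 37°C. Luciferase activity was then read after 30 min with ONE-Glo at room temperature; rising signal flags genetic stress.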
A number is an active result. The call rests on the fitted dose curve; in most records, active means well fitted curve in the direction sought with a large enough effect; inconclusive means small, poorly fitted or top-dose-only effect, or another doubt; inactive means no such curve, though single readings can be large; an effect the other way counts as inactive or inconclusive.

Results for CCc1cnc2c(c1SCCC(C)C)c(=O)n(C)c(=O)n2C ?
FLuc modulator: inactive

How did NC(=O)Cc1nc(-c2ccc(F)cc2)cs1 do in these assays?
FLuc modulator: inactive; Rab9 prom act: inactive; NPC1 promoter act: inactive; ELG1 genotox: inactive

What do the screens show for `Clc1ccc(Nc2nc(C3CC3)cs2)cc1`?
Luc counter: inactive; FLuc modulator: 7.6µM; Rab9 prom act: 1.6µM; NPC1 promoter act: 3.2µM; SMN2 splice enh: 11µM; ELG1 genotox: 6.5µM

Results for CCCN1CCN(CCCNC(=O)C(CC)n2nc(C)n3c(cc4occc43)c2=O)CC1 (stereo not given) ?
FLuc modulator: inactive; Rab9 prom act: inactive; NPC1 promoter act: inactive; SMN2 splice enh: inactive; ELG1 genotox: inactive

What do the screens show for `CCCCNc1c(-c2cccc(SC(C)CC)c2)nc2ccc(Cl)cn12` (stereo not given)?
ELG1 genotox: inactive

What do the screens show for `CC(C)(C)c1ccc(OCCC(=O)OCC(=O)NC2CCCCC2)cc1`?
FLuc modulator: 17µM; Rab9 prom act: inactive; NPC1 promoter act: inactive; ELG1 genotox: inactive

How did CCOc1ccc(CC(=O)Nc2c3c(nn2C(C)(C)C)CS(=O)(=O)C3)cc1 do in these assays?
FLuc modulator: inactive; Rab9 prom act: inactive; NPC1 promoter act: inactive; ELG1 genotox: inactive

Results for COc1ccc(-c2cc3nc(C)cc(C)n3n2)cc1 ?
Luc counter: inactive; FLuc modulator: 7.6µM; Rab9 prom act: 3.5µM; NPC1 promoter act: 3.2µM; SMN2 splice enh: 10µM; ELG1 genotox: inconclusive

What do the screens show for `CCOc1ccc(S(=O)(=O)N2CCN(Cc3ccco3)CC2)cc1`?
FLuc modulator: inactive; Rab9 prom act: inactive; NPC1 promoter act: inactive; ELG1 genotox: inactive

What do the screens show for `CCc1ccc(OC(=O)CSc2nnc(-c3ccc4c(c3)OCO4)o2)cc1`?
FLuc modulator: inactive

Results for C=CCOC(=O)NC(c1ccc(F)c(F)c1)C(C(=O)CCl)C(=O)OC (stereo not given) ?
Luc counter: inactive; SMN2 splice enh: inactive

Results for O=C(COC(=O)c1ccccn1)NC12CC3CC(CC(C3)C1)C2 ?
Luc counter: inactive; FLuc modulator: 21µM; Rab9 prom act: inactive; NPC1 promoter act: inactive; SMN2 splice enh: inactive; ELG1 genotox: inactive

Results for C=CCn1c(O)c(N=O)c2ccccc21 ?
FLuc modulator: inactive; Rab9 prom act: inactive; NPC1 promoter act: inactive; ELG1 genotox: inactive

How did Cc1nc2c(cc1C#N)C(=O)c1ccccc1-2 do in these assays?
Luc counter: inactive; FLuc modulator: inactive; Rab9 prom act: inactive; NPC1 promoter act: inactive; SMN2 splice enh: inactive; ELG1 genotox: inactive

How did O=C(O)c1ccccc1CSc1nnc2c(n1)[nH]c1ccccc12 do in these assays?
FLuc modulator: 21µM; Rab9 prom act: inactive; NPC1 promoter act: inactive; ELG1 genotox: inactive

Results for CC(C)c1ccc(Nc2c(-c3ccccn3)nc3ccccn23)cc1 ?
FLuc modulator: inactive; SMN2 splice enh: inactive

How did C=CCn1c(=O)c(C(=O)Nc2ccccc2C)c(O)c2ccccc21 do in these assays?
FLuc modulator: inconclusive; Rab9 prom act: 3.98µM; NPC1 promoter act: 3.98µM; ELG1 genotox: inconclusive

Results for CCOC(=O)Cc1nnc(-c2ccccc2)o1 ?
Luc counter: inactive; FLuc modulator: inactive; Rab9 prom act: inactive; NPC1 promoter act: inactive; SMN2 splice enh: inactive; ELG1 genotox: inactive

How did O=C(O)c1ccc(-c2ccc(/C=c3/sc4nc5ccccc5n4c3=O)o2)cc1Cl do in these assays?
FLuc modulator: 19µM; Rab9 prom act: inactive; NPC1 promoter act: inactive; ELG1 genotox: inactive

Results for Nc1ccccc1N=Cc1ccc(-c2cccc(Cl)c2)o1 ?
Luc counter: inactive; FLuc modulator: 3µM; Rab9 prom act: 3.2µM; NPC1 promoter act: 2.8µM; ELG1 genotox: inactive

What do the screens show for `CC(C)(C)n1ncc2c(=O)n(CC(=O)NCc3ccc(F)cc3)cnc21`?
Luc counter: inactive; FLuc modulator: 4.3µM; Rab9 prom act: 0.35µM; NPC1 promoter act: 0.5µM; SMN2 splice enh: 8.9µM; ELG1 genotox: 4.1µM

How did CCCC(=O)c1ccc2c(c1)OCCO2 do in these assays?
Luc counter: inactive; FLuc modulator: inconclusive; Rab9 prom act: inactive; NPC1 promoter act: inactive; SMN2 splice enh: inactive; ELG1 genotox: inactive

How did CCCC(=O)Nc1nnc(-c2ccc3c(c2)OCCO3)o1 do in these assays?
Luc counter: inactive; FLuc modulator: 15.1µM; Rab9 prom act: inactive; NPC1 promoter act: inactive; SMN2 splice enh: inconclusive; ELG1 genotox: inactive

Results for O=C(OCc1nc2ccccc2s1)c1ccc(Br)s1 ?
Luc counter: inactive; FLuc modulator: 19µM; Rab9 prom act: inactive; NPC1 promoter act: inactive; SMN2 splice enh: inactive; ELG1 genotox: inactive

What do the screens show for `CCOc1ccc(C(=O)Nc2cccc3nsnc23)cc1[N+](=O)[O-]`?
FLuc modulator: inactive; Rab9 prom act: inactive; NPC1 promoter act: inactive; ELG1 genotox: inactive

What do the screens show for `COc1ccc(-c2cc(C(=O)NCC3CCCO3)on2)cc1OC` (stereo not given)?
FLuc modulator: inactive; Rab9 prom act: inactive; NPC1 promoter act: inactive; ELG1 genotox: inactive

What do the screens show for `O=C(CNC(=O)c1ccc2c(c1)OCO2)N/N=C(Br)/C=C/c1ccccc1`?
Luc counter: inactive; FLuc modulator: inactive; Rab9 prom act: inactive; NPC1 promoter act: inactive; SMN2 splice enh: inactive; ELG1 genotox: inactive

Results for C(=C\c1ccccc1)/C=N/N1CCN(c2ccccn2)CC1 ?
Luc counter: inactive; FLuc modulator: 12µM; Rab9 prom act: inconclusive; NPC1 promoter act: inconclusive; SMN2 splice enh: inconclusive; ELG1 genotox: 4.1µM

How did COc1ccc2sc(N(Cc3cccnc3)C(=O)C3COc4ccccc4O3)nc2c1 (stereo not given) do in these assays?
FLuc modulator: inactive

Results for CCc1c(C)sc(NC(=O)c2cc(C(C)C)on2)c1C#N ?
Luc counter: inactive; FLuc modulator: inconclusive; Rab9 prom act: inactive; NPC1 promoter act: inactive; SMN2 splice enh: inactive; ELG1 genotox: inactive

What do the screens show for `C[C@H](C(=O)CC(=O)OC(C)(C)C)[C@H](O)c1ccccc1`?
FLuc modulator: inactive; Rab9 prom act: inactive; NPC1 promoter act: inactive; ELG1 genotox: inactive

Results for COCCCn1c(SCC(=O)Nc2ccccc2OC)nc2c(sc3ccccc32)c1=O ?
FLuc modulator: inactive

Results for Fc1ccccc1N1CCN(c2c3c(nc4nncn24)CCC3)CC1 ?
FLuc modulator: inactive; SMN2 splice enh: inactive

What do the screens show for `Cc1cc(-c2nc3ccccc3[nH]2)ccc1N`?
Luc counter: 10µM; FLuc modulator: 4.26µM; Rab9 prom act: 0.562µM; NPC1 promoter act: 0.891µM; SMN2 splice enh: 6.31µM; ELG1 genotox: inconclusive

Results for COc1cc(OC)cc(C(=O)NCC(=O)OCC(=O)c2cc(C)n(Cc3ccco3)c2C)c1 ?
Luc counter: inactive; FLuc modulator: 27µM; Rab9 prom act: inactive; NPC1 promoter act: inactive; SMN2 splice enh: inactive; ELG1 genotox: inactive
